Read-out in assay [1]: Macrophage colony-stimulating factor (MCSF), CSF1 (gene 1435)
The assay is described as follows: BSK_LPS_MCSF: BioMAP Diversity Plus: LPS Assay for Macrophage colony-stimulating factor (MCSF) Biomarker Activity (AID 2283083). The settings on record: primary human HUVEC with PBMC; actives raise or lower the signal. The method, boiled down:
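Bidirectional fitting against DMSO was applied to M-CSF levels read by ELISA at 24 h post-dose. The system pairs human umbilical vein endothelium with peripheral blood mononuclear cells; parallel SRB staining tracked cytotoxicity.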

Read-out in assay [2]: Tissue Factor, F3 (gene 2152)
The experiment in a line: BSK_LPS_TissueFactor: BioMAP Diversity Plus: LPS Assay for Tissue Factor Biomarker Activity (AID 2283084). The settings on record: primary human HUVEC with PBMC; actives raise or lower the signal. The method in brief:
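Compound was added to an endothelial cell/PBMC co-culture, and after 24 h tissue factor (CD142) was read by ELISA. Gain or loss of signal was fitted against a DMSO baseline, and parallel SRB staining (560 nm) tracked overt cytotoxicity.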

Read-out in assay [3]: Tumor necrosis factor (Homo sapiens) (UniProt P01375)
The assay is described as follows: BSK_LPS_TNFa: BioMAP Diversity Plus: LPS Assay for Tumour Necrosis Factor alpha (TNFa) Biomarker Activity (AID 2283085). The conditions noted are these: primary human HUVEC with PBMC; actives raise or lower the signal. The method, boiled down:
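Human umbilical vein endothelial cells co-cultured with PBMC and stimulated with LPS. TNFa was measured by ELISA 24 h after chemical dosing, fitted bidirectionally relative to DMSO.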

Read-out in assay [4]: Vascular cell adhesion molecule 1 (VCAM1), VCAM1 (gene 7412)
The assay is described as follows: BSK_LPS_VCAM1: BioMAP Diversity Plus: LPS Assay for Vascular cell adhesion molecule 1 (VCAM1) Biomarker Activity (AID 2283086). The settings on record: primary human HUVEC with PBMC; actives raise or lower the signal. The method, boiled down:
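Human umbilical vein endothelial cells co-cultured with PBMC and stimulated with LPS; VCAM-1 measured by ELISA 24 h after dosing. Bidirectional curve fitting against DMSO baseline; cytotoxicity tracked in parallel by SRB total-protein staining.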

Read-out in a further assay: CD40, CD40 (gene 958)
The assay is described as follows: BSK_SAg_CD40: BioMAP Diversity Plus: SAg Assay for CD40 Biomarker Activity (AID 2283088). The conditions noted are these: primary human HUVEC with PBMC; actives raise or lower the signal. The method in brief:
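CD40 is measured by fluorescence ELISA in an endothelial/PBMC primary human co-culture at 24 h post-dose. Fitting is bidirectional, DMSO baseline. Parallel SRB staining (560 nm) flags cytotoxicity.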

Read-out in the next assay: CD69, CD69 (gene 969)
The assay is described as follows: BSK_SAg_CD69: BioMAP Diversity Plus: SAg Assay for CD69 Biomarker Activity (AID 2283089). The settings on record: primary human HUVEC with PBMC; actives raise or lower the signal. The method, boiled down: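 Values derive from bidirectional fitting relative to DMSO vehicle. Cells: umbilical vein endothelium plus peripheral blood mononuclear cells, treated 24 h before fluorescent ELISA for CD69.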

Read-out in assay [5]: Monocyte Chemoattractant Protein-1 (MCP1), CCL2 (gene 6347)
The assay is described as follows: BSK_SAg_MCP1: BioMAP Diversity Plus: SAg Assay for Monocyte Chemoattractant Protein-1 (MCP1) Biomarker Activity (AID 2283090). The settings on record: primary human HUVEC with PBMC; actives raise or lower the signal. The method in brief:
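MCP-1 levels in the endothelial–PBMC SAg co-culture were quantified by ELISA at 24 h post-dosing; both increases and decreases versus DMSO scored. Cytotoxicity monitored by SRB total protein in parallel cultures.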

Read-out in assay [6]: E-selectin (Homo sapiens) (UniProt P16581)
The assay is described as follows: BSK_SAg_Eselectin: BioMAP Diversity Plus: SAg Assay for Eselectin Biomarker Activity (AID 2283091). The conditions noted are these: primary human HUVEC with PBMC; actives raise or lower the signal. The method in brief:
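Cell-surface E-selectin is read by ELISA at 24 h in the SAg co-culture of HUVEC and PBMC. Curves are fitted in both directions relative to DMSO. Parallel SRB total-protein staining tracks overt toxicity.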

Read-out in assay [7]: Monokine induced gamma interferon (MIG), CXCL9 (gene 4283)
The experiment in a line: BSK_SAg_MIG: BioMAP Diversity Plus: SAg Assay for Monokine induced gamma interferon (MIG) Biomarker Activity (AID 2283092). The settings on record: primary human HUVEC with PBMC; actives raise or lower the signal. The method in brief: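 Values reflect bidirectional fitting of ELISA-measured MIG against DMSO vehicle, taken 24 h after dosing of a co-culture of human umbilical vein endothelial cells and peripheral blood mononuclear cells.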

Assay [8] in a line: BSK_SAg_PBMCCytotoxicity: PBMC Cytotoxicity Assessment in the BioMAP Diversity Plus: SAg Assay (AID 2283093).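 Further: PBMC viability measured as Alamar Blue reduction fluorescence at 546/580 nm; fitted both ways against DMSO so a hit may be loss or gain of signal.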 The conditions noted are these: primary human HUVEC with PBMC. The method, boiled down: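 Human umbilical vein endothelial cells co-cultured with PBMC; PBMC (75,000/well) pre-treated with compound 1 h, then activated with SEB and TSST-1 (20 ng/mL final each) for 90 h. Alamar Blue added 6 h, fluorescence 546/580 nm; bidirectional fit versus DMSO.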

Read-out in assay [9]: Interleukin-8 (IL8), CXCL8 (gene 3576)
The assay is described as follows: BSK_SAg_IL8: BioMAP Diversity Plus: SAg Assay for Interleukin-8 (IL8) Biomarker Activity (AID 2283094). The conditions noted are these: primary human HUVEC with PBMC; actives raise or lower the signal. The method in brief: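 Human umbilical vein endothelial cells co-cultured with PBMC, stimulated with superantigen; IL-8 measured by ELISA 24 h after chemical dosing. Bidirectional fitting versus DMSO; SRB staining in parallel cultures tracks cytotoxicity.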

The nature of assay [10]: BSK_SAg_Proliferation: Cell Proliferation Assessment in the BioMAP Diversity Plus: SAg Assay (AID 2283095). The settings on record: primary human HUVEC with PBMC. The method, boiled down:
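Human umbilical vein endothelial cells co-cultured with PBMC; sulforhodamine B total-protein staining (0.1% SRB after 10% TCA fixation, absorbance 560 nm) at 96 h in sub-confluent culture. Fitted bidirectionally against DMSO.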

Assay [11] in a line: BSK_SAg_SRB: Viability Assessment in the BioMAP Diversity Plus: SAg Assay (AID 2283096).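 Further: cells read one day after compound addition; hits may be either gain or loss of signal compared with DMSO.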 The conditions noted are these: primary human HUVEC with PBMC. The method, boiled down:
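Endothelial/PBMC primary human co-culture; compound 24 h; fix 10% TCA, stain 0.1% SRB, A560; protein content as cytotoxicity proxy; bidirectional curve fit, DMSO = baseline.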

The target in assay [12] is human CYP2A6, CYP2A6 (gene 1548) (UniProt P11509). The experiment in a line: NVS_ADME_hCYP2A6: NovaScreen (NVS) CYP450-related Enzyme Activity (ADME) Assay for human CYP2A6 (AID 2283099; active means hit-call score of the fitted dose curve at least 0.9, where 1 is the maximum). The method in brief: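 Compounds screened at 10 uM (duplicate) and, if active, titrated to a 20 uM top concentration against insect-cell-expressed CYP2A6. Loss of fluorescent product signal after 0.5 h, relative to acetonitrile baseline, indicates inhibition.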

Assay [13] has as its target human CYP2B6, CYP2B6 (gene 1555) (UniProt P20813). The assay is described as follows: NVS_ADME_hCYP2B6: NovaScreen (NVS) CYP450-related Enzyme Activity (ADME) Assay for human CYP2B6 (AID 2283101; active means hit-call score of the fitted dose curve at least 0.9, where 1 is the maximum). The method, boiled down: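 Compounds were first screened in duplicate at 10 uM against recombinant enzyme, with the fluorescent product measured after 1 hour. Active compounds were retested over a concentration series. Loss of fluorescence versus acetonitrile control was scored as reduced enzyme activity.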

The target of assay [14] is human CYP19A1, CYP19A1 (gene 1588) (UniProt P11511). The experiment in a line: NVS_ADME_hCYP19A1: NovaScreen (NVS) CYP450-related Enzyme Activity (ADME) Assay for human CYP19A1 (AID 2283098; active means hit-call score of the fitted dose curve at least 0.9, where 1 is the maximum;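 further: potency for inhibitors seen as loss of fluorescent enzyme signal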). The method, boiled down:
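Cell-free enzyme assay with recombinant protein and a specific fluorogenic substrate, read by fluorescence intensity 0.5 h after dosing. Primary screen ran in duplicate at 10 uM; actives were retested in concentration series. Loss of signal versus acetonitrile baseline.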

Inconclusive results are not listed. The source made the active and inactive calls. How the source made its calls, unless noted: active means hit-call score of the fitted dose curve at least 0.9, where 1 is the maximum; inactive means score below 0.9.

Chain of E-selectin (Homo sapiens) (P16581 whole entry, looked up): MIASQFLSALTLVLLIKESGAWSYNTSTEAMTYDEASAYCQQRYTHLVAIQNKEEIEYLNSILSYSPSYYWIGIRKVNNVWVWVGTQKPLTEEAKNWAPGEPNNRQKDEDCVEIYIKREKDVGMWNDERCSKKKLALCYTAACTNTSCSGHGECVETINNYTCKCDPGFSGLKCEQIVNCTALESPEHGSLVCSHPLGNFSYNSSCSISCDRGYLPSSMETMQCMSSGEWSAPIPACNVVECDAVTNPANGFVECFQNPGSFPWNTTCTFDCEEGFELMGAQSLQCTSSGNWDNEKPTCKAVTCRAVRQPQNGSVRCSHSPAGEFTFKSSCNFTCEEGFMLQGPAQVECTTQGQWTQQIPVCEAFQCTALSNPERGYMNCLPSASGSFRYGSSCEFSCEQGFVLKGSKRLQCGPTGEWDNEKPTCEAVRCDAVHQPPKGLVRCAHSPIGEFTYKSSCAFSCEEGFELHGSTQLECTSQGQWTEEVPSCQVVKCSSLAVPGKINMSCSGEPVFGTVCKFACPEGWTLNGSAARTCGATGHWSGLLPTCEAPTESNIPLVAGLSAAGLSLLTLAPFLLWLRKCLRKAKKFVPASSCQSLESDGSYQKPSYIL
Chain of Tumor necrosis factor (Homo sapiens) (P01375 whole entry, looked up): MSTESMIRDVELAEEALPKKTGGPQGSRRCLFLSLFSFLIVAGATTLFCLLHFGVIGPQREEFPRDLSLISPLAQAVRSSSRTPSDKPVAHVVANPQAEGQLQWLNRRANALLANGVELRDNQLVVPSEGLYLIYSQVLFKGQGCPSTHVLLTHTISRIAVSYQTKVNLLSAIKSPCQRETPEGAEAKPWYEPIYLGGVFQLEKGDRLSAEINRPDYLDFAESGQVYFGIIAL
Chain of human CYP19A1, CYP19A1 (gene 1588) (P11511 whole entry, looked up): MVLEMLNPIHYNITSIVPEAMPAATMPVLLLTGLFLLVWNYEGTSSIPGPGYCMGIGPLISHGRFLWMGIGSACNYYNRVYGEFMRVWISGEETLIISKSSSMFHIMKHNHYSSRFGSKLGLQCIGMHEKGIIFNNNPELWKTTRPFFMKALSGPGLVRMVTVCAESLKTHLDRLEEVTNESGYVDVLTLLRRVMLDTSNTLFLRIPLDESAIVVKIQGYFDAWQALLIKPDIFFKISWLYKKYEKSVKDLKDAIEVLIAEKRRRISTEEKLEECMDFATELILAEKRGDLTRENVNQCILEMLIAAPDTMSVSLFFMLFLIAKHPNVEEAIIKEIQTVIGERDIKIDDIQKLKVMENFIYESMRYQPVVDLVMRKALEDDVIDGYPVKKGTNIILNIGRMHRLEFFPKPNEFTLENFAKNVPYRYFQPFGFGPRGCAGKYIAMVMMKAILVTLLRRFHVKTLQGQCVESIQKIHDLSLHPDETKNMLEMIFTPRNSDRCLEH
Chain of human CYP2B6, CYP2B6 (gene 1555) (P20813 whole entry, looked up): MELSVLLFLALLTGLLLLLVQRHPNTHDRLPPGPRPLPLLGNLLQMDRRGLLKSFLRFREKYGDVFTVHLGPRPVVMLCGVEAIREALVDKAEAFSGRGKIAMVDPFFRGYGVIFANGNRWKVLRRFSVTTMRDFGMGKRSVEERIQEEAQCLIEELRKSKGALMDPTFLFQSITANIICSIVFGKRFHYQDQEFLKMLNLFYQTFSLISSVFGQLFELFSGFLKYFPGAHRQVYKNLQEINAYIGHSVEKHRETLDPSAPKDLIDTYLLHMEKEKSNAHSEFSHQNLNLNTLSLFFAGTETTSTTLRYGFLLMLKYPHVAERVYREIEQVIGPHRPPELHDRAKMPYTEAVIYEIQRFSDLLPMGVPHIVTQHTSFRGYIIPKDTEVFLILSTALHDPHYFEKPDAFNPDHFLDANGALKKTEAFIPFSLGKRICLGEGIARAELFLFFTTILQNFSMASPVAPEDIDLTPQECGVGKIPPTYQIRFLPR
Chain of human CYP2A6, CYP2A6 (gene 1548) (P11509 whole entry, looked up): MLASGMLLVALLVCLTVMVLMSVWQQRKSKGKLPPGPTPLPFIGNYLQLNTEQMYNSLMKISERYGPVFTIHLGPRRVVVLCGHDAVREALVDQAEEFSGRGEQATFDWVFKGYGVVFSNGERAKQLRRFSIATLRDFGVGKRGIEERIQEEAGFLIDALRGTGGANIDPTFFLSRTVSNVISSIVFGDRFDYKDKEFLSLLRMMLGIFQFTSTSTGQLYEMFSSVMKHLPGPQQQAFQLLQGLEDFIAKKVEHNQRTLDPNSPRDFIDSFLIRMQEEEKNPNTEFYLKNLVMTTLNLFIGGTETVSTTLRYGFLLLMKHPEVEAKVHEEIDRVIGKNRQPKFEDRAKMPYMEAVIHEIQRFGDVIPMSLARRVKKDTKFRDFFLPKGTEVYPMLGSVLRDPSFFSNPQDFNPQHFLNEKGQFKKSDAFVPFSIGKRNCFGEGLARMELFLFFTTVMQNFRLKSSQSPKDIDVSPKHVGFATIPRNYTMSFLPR

`CC(O)CN(CCN(CC(C)O)CC(C)O)CC(C)O` (stereo not drawn): the outcome in assay [1] is “inactive”; in assay [2] it was “inactive”; in [3] it was “inactive”; in [4], “inactive”; in the assay with CD40, CD40 (gene 958), “inactive”; in the assay with CD69, CD69 (gene 969), “inactive”. Further, the result in assay [5], in assay [6], in [7], in assay [8], in [9] and in assay [10] was inactive. Also, the outcome in assay [11] was inactive.
`O=P(OC(CCl)CCl)(OC(CCl)CCl)OC(CCl)CCl`: the outcome in [1] is “inactive”; in [2], “inactive”; in assay [3], “inactive”; in assay [4], “inactive”; in the assay with CD69, CD69 (gene 969), “inactive”; in [7], “inactive”. In addition, the result in assay [8], in [11] and in [12] was inactive. Further, the AC50 is 20 µM (active) with CD40, CD40 (gene 958); 23.4 µM (active) in [5]; 20 µM (active) in assay [6]; 20 µM (active) in assay [9]; 25.3 µM (active) in assay [10]; 6.54 µM (active) in [13].
On to `CCOC(=O)CC(CC(=O)OCC)(OC(C)=O)C(=O)OCC`, for which the outcome in [1] was “inactive”; in [2], “inactive”; in assay [3], “inactive”; in [4] it was “inactive”; with CD40, CD40 (gene 958), “inactive”; with CD69, CD69 (gene 969), “inactive”. The outcome in [5], in assay [6], in assay [7], in assay [8], in [9] and in assay [10] was inactive. Moreover, the result in assay [11] was inactive.
In the case of `CN(C)c1ccc(N=NS(=O)(=O)O)cc1`, the outcome in [1] was “inactive”; in assay [3] it was “inactive”; with CD40, CD40 (gene 958), “inactive”; with CD69, CD69 (gene 969), “inactive”; in [5] it was “inactive”; in [6] it was “inactive”. For the same molecule, the result in assay [8], in assay [9] and in assay [11] was inactive. Besides, the concentration at half-maximal activity (AC50) was 5.8 µM (active) in assay [2], 10.4 µM (active) in assay [4], 19 µM (active) in assay [10] and 12 µM (active) in [14].
With `CCN(C(=O)c1cc(C)cc(OC[C@H](C)Nc2ccncc2)c1)C(C)C`, the outcome is “inactive” in assay [1]; “inactive” in assay [2]; “inactive” in assay [3]; “inactive” in [4]; “inactive” with CD40, CD40 (gene 958); “inactive” in the assay with CD69, CD69 (gene 969). The outcome in [5], in assay [6], in assay [8], in assay [9], in assay [10] and in [11] was inactive.
With `CCCCC(CC)COC(=O)CCCCCCCCC(=O)OCC(CC)CCCC` (stereo not drawn), the outcome is “inactive” in assay [1]; “inactive” in assay [2]; “inactive” in [3]; “inactive” in [4]; “inactive” with CD40, CD40 (gene 958); “inactive” in the assay with CD69, CD69 (gene 969). Besides, the result in assay [5], in assay [6], in assay [8], in [9], in assay [10] and in [11] was inactive.

The record behind these values is PubChem BioAssay (EPA / NIEHS).
